Z-score and composite z-score data for 13 compounds are collected here from PubChem BioAssay.

Assay [1] can be described thus: HepG2 liver cancer cell viability effects, profiling panel, resazurin fluorescence, 24 h, PK04 Diversity Set (AID 1172). Also: test concentration not given here. Particulars: higher = more signal. (Alamar Blue is a resazurin reagent that responds to reducing activity.)
Assay [2] in a line: basal S. cerevisiae growth modulation, no modifier, primary screen, OD600, strain BY4716, 24 h, basal condition (AID 1173). Particulars: OD600, 24 h, higher = more signal, called active from +8 up or from −8 down.
Assay [3] can be described thus: MM1S myeloma cell viability, profiling panel, resazurin fluorescence, basal, 24 h, PK04 Diversity Set (AID 1174).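 Also: MM1S multiple myeloma cell line; test concentration not given here.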 Particulars: higher = more signal, called active from +8 up or from −8 down.
The target in assay [4] is Dihydroorotate dehydrogenase (quinone), mitochondrial (Plasmodium falciparum (isolate 3D7)) (UniProt Q08210). The assay can be described thus: PfDHODH enzyme inhibitors, primary screen, biochemical, C-terminal His tag, absorbance 600 nm (AID 1175).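 Also: recombinant parasite enzyme with a five histidine tag at its C terminus; test concentration not given here.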 Particulars: DCIP absorbance 600 nm, higher = more signal, called active from +8 up or from −8 down.
Chain of Dihydroorotate dehydrogenase (quinone), mitochondrial (Plasmodium falciparum (isolate 3D7)) (Q08210 whole entry, looked up): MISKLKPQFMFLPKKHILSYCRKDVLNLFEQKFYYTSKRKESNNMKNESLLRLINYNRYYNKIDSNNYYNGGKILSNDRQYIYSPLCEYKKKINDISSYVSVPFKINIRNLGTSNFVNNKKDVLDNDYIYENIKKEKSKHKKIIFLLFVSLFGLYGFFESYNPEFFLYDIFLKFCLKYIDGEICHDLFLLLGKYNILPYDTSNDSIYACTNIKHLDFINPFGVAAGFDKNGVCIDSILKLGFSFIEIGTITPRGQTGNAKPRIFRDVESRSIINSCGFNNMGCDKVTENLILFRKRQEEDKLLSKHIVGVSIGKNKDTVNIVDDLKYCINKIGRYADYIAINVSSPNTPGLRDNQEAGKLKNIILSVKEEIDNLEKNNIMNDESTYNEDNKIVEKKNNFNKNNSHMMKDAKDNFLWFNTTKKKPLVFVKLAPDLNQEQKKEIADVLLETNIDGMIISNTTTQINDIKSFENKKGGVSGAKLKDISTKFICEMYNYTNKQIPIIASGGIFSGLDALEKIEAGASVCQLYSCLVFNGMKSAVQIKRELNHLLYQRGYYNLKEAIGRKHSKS
Assay [5] can be described thus: P. aeruginosa biofilm formation inhibitors, primary screen, strain PAO1, LB-PBS medium, absorbance 600 nm (AID 1176). Also: test concentration not given here. Particulars: P. aeruginosa PAO1 growth/biofilm, A600, 12 h; higher = more signal.
Assay [6] can be described thus: S. cerevisiae RM11-1a growth modifiers, primary screen, strain RM11-1a, OD600, basal, 24 h (AID 1177).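 Also: cultures grown under basal conditions with no added stressor; test concentration not given here.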 Particulars: OD600, 24 h, higher = more signal, called active from +8 up or from −8 down.
A short description of assay [7]: E. coli acrAB mutant growth effects, primary screen, E. coli filamentation inducers, strain DRC39, OD650, 24 h (AID 1178).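 Also: growth measured as culture turbidity by optical density at 650 nm; test concentration not given here.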 Particulars: higher = more signal, called active from +8 up or from −8 down.
Assay [8] in a line: E. coli acrAB mutant growth effects, primary screen, E. coli filamentation inducers, strain DRC39, OD650, 48 h (AID 1179).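 Also: screen aims at cell division blockers that make cells filament.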 Particulars: E. coli DRC39 delta-acrAB growth, higher = more signal, called active from +8 up or from −8 down.
Assay [9] can be described thus: RPMI8226 myeloma cell viability, profiling panel, resazurin fluorescence, basal, 24 h, PK04 Diversity Set (AID 1180).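 Also: RPMI8826 multiple myeloma cell line at 5000 cells per well; test concentration not given here.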 Particulars: higher = more signal.
Assay [10] has as its target E3 ubiquitin-protein ligase XIAP (Homo sapiens) (UniProt P98170). The assay can be described thus: XIAP binders, primary screen, biophysical, small-molecule microarray, fluorescence 635 nm (AID 1181).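 Also: score merges 667 nm emission and signal to noise over triplicate slides.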 Particulars: small-molecule microarray binding, higher = more signal.

The source made the active and inactive calls. Unless noted, no rule for the calls is given here.

Chain of E3 ubiquitin-protein ligase XIAP (Homo sapiens) (P98170 whole entry, looked up): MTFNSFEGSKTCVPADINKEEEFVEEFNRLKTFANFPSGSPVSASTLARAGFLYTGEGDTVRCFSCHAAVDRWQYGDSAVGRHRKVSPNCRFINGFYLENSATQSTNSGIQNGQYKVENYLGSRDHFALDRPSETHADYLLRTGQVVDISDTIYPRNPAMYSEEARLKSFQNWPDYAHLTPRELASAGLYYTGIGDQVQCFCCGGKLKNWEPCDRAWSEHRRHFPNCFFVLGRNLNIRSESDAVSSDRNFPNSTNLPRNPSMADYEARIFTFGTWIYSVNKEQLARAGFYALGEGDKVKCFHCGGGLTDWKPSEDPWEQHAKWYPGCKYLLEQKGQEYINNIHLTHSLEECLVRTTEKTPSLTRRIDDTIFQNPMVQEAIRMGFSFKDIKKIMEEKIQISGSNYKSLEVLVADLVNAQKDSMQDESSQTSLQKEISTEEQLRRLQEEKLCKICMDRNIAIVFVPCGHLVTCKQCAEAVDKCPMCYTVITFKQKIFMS

As for `O=C(NCCN1CCOCC1)[C@@H]1c2ccccc2C(=O)N(Cc2cc(C(F)(F)F)cc(C(F)(F)F)c2)[C@H]1c1ccc(CO)cc1`, the z-score is -0.731 in assay [1]; 0.164 (inactive) in assay [2]; 0.0896 (inactive) in assay [3]; 0.224 (inactive) in assay [5]; 0.842 (inactive) in assay [6]; 1.06 (inactive) in [7]. Besides, the z-score is 0.321 (inactive) in assay [8] and 0.0838 in [9]. In addition, the composite z-score in [4] was 0.434 (inactive); in assay [10], -0.242.
On to `CC(C)NC(=O)[C@@H]1c2ccccc2C(=O)N(C(C)C)[C@H]1c1ccc(CO)cc1`, for which the z-score was 1.02 in [1]; -0.37 (inactive) in assay [2]; 0.537 (inactive) in assay [3]; -0.397 (inactive) in [5]; 0.0971 (inactive) in assay [6]; 0.494 (inactive) in [7]. Further, the z-score in assay [8] was 0.671 (inactive); in [9], 0.135. The composite z-score in assay [4] was 0.654 (inactive); in assay [10] it was -0.398.
Turning to `C=CCC(OC(C)=O)[C@@H]1[C@@H](N(Cc2cc3ccccc3o2)C(=O)Cc2ccc(OC)cc2)c2cc(OCCCO)ccc2N1C(=O)c1ccc2ccccc2c1` (stereo not given in full), the z-score was -1.5 in assay [1]; -0.256 (inactive) in assay [2]; -0.0928 (inactive) in assay [3]; -0.227 (inactive) in assay [5]; -0.226 (inactive) in [6]; -0.629 (inactive) in assay [7]. The z-score in assay [8] is -1.05 (inactive); in assay [9] it was -0.516. The composite z-score was 0.164 (inactive) in [4] and 0.0374 in assay [10].
In the case of `CN(C)CCCC[C@@H]1NC(=O)[C@H]2C[C@@H](C(=O)NCCCCCN)[C@@H](c3cccc(OCCO)c3)N2C1=O`, the z-score is 0.306 in assay [1]; -0.7 (inactive) in [2]; 0.606 (inactive) in assay [3]; 0.118 (inactive) in assay [5]; -0.629 (inactive) in assay [6]; 0.139 (inactive) in assay [7]. In addition, the z-score was -0.386 (inactive) in assay [8] and 0.932 in [9]. The composite z-score in assay [4] is -0.997 (inactive); in [10], 0.0101.
With `C=CC1c2cc(O)c(OC)cc2CCN1Cc1cccc(OC(F)(F)F)c1` (stereo not given), the z-score in [1] is 0.125; in assay [2], -16.7 (active); in assay [3] it was -4.17 (inactive); in assay [5], 0.0898 (inactive); in assay [6], -13.7 (active); in assay [7], 1.2 (inactive). Besides, the z-score in assay [8] was 0.738 (inactive); in assay [9], -2.3. Moreover, the composite z-score was -5.06 (inactive) in assay [4] and 0.0304 in assay [10].
As to `COc1cc2c(cc1O)C=[N+](Cc1cc3c(cc1Br)OCO3)CC2`, the z-score is -0.532 in assay [1]; 0.384 (inactive) in assay [2]; -1.29 (inactive) in [3]; 0.0898 (inactive) in [5]; 0.593 (inactive) in assay [6]; -0.31 (inactive) in [7]. The z-score was -0.3 (inactive) in assay [8] and -0.566 in assay [9]. Further, the composite z-score in assay [4] is 0.707 (inactive); in [10], -0.252.
Consider `O=C1O[C@@H](c2ccccc2)[C@@H](c2ccccc2)N2[C@@H](c3ccc(OCCO)cc3)[C@]3(C(=O)Nc4ccc(C#CC5=CCCCC5)cc43)[C@@H](C(=O)N3CCCCCCC3)[C@H]12`, for which the z-score was -0.399 in assay [1]; 0.593 (inactive) in assay [2]; 0.0902 (inactive) in assay [3]; 1.77 (inactive) in assay [5]; 0.911 (inactive) in assay [6]; -1.32 (inactive) in assay [7]. Further, the z-score in assay [8] is 0.0745 (inactive); in assay [9], 0.152. The figures for the composite z-score in assay [4] and in assay [10] were -0.73 (inactive) and 0.642, respectively.
As to `O=C1O[C@@H](c2ccccc2)[C@@H](c2ccccc2)N2[C@@H](c3ccccc3OCCO)[C@]3(C(=O)Nc4ccccc43)[C@@H](C(=O)O)[C@H]12`, the z-score is -0.0985 in assay [1]; -2.46 (inactive) in [2]; 0.19 (inactive) in [3]; 0.986 (inactive) in assay [5]; 0.324 (inactive) in assay [6]; -0.582 (inactive) in assay [7]. In addition, the z-score in assay [8] is -0.76 (inactive); in assay [9] it was 0.125. In addition, the composite z-score in assay [4] was -0.487 (inactive); in assay [10], 0.0755.
Regarding `CC=CC(O)C1C=CC2C(=O)N(C)C(=O)C2N1N(c1ccccc1)c1ccccc1` (stereo not given), the z-score in assay [1] was 0.0376; in [2] it was 0.554 (inactive); in [3], -0.505 (inactive); in assay [5] it was -0.531 (inactive); in [6] it was 0.823 (inactive); in assay [7] it was -1.15 (inactive). For the same compound, the results for the z-score in assay [8] and in [9] were -0.321 (inactive) and -0.905, respectively. For the same compound, the composite z-score was 1.13 (inactive) in assay [4] and 0.0116 in [10].
With `O=C1OCCC=C[C@H]2OC34C=CCN(c5ccc(Cl)cc5)C(=O)[C@H]3N(CCCO)C(=O)[C@@H]4C12` (stereo not given in full), the z-score in [1] is -0.281; in [2], -0.757 (inactive); in assay [3], 0.357 (inactive); in [5], 0.248 (inactive); in assay [6], -0.163 (inactive); in [7], 0.881 (inactive). Moreover, the z-score in assay [8] was 0.415 (inactive); in assay [9] it was -0.658. In addition, the composite z-score was -0.792 (inactive) in [4] and -0.0826 in [10].
On to `COC(=O)[C@@]1(CCC(=O)OC(C)(C)C)N=C(c2ccc(OCCCO)cc2)O[C@H]1c1ccccc1`, for which the z-score in assay [1] is -0.291; in [2], -0.814 (inactive); in [3] it was -1.34 (inactive); in assay [5], 0.618 (inactive); in [6] it was 1.47 (inactive); in assay [7], -3.29 (inactive). The z-score is -0.735 (inactive) in assay [8] and -0.808 in [9]. For the same compound, the figures for the composite z-score in assay [4] and in assay [10] were 1.27 (inactive) and -0.0095, respectively.
On to `CC(C)CCC[C@@H](C)[C@H]1CC[C@@]2(C)C3=C(CC[C@]12C)[C@@]1(C)CC[C@H](OC(=O)c2ccc(C(F)(F)F)nc2)C(C)(C)C1CC3` (stereo not given in full), for which the z-score in assay [1] is 0.305; in [2] it was -0.473 (inactive); in [3], 0.175 (inactive); in [5] it was 0.188 (inactive); in assay [6], -2.03 (inactive); in assay [7] it was 0.634 (inactive). The z-score in assay [8] was 0.762 (inactive); in assay [9] it was 0.605. Besides, the composite z-score is -1.08 (inactive) in [4] and -0.161 in assay [10].
In the case of `CC[C@@H]1C=C(C(=O)O)[C@H](c2cccc3ccccc23)N1S(=O)(=O)c1ccc(C)cc1`, the z-score in [1] was -0.359; in assay [2], 0.518 (inactive); in [3], -0.653 (inactive); in assay [5] it was 0.546 (inactive); in [6], -0.43 (inactive); in [7] it was -0.624 (inactive). Moreover, the values for the z-score in [8] and in assay [9] were 0.225 (inactive) and -1, respectively. In addition, the composite z-score in assay [4] is 0.859 (inactive); in assay [10], -0.359.
